The text below walks through data of article PMC7862700, “An all-to-all approach to the identification of sequence-specific readers for epigenetic DNA modifications on cytosine”.

What all share (assay): DAPPL (digital affinity profiling via proximity ligation, sequencing); 10 mM Tris-HCl pH 7.5, 50 mM NaCl, 1 mM DTT, 4% glycerol, room temperature, 30 min; GST-TFs on glutathione beads, 16-mer random dsDNA library, 0.1% formaldehyde crosslink after washing; high values mean tight binding
One experiment deals with T1, FLI1 (Homo sapiens, UniProt Q01543 1-452).
T1 sequence: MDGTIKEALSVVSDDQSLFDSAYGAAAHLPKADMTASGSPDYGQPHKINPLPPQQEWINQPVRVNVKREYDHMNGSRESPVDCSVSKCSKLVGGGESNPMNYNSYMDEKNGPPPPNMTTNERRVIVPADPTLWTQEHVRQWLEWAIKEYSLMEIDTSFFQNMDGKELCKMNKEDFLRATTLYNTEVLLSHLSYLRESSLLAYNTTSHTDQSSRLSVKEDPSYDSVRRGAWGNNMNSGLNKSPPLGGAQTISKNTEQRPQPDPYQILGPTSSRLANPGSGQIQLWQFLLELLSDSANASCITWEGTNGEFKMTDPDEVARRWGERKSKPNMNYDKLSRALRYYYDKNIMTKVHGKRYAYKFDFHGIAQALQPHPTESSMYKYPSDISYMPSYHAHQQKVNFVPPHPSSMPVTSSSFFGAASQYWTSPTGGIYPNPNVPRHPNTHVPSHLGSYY
Particulars: protein: recombinant; tags: N-terminal GST; dsDNA, one strand shown. Put shortly:
(§1)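 The binding signal reported is, for every hexamer, its read frequency for a factor over its read frequency for the tag-only sample. Reads came from pools of yeast-expressed, GST-fused human transcription factors on glutathione beads, barcoded with DNA and mixed with that sample, which were incubated with 200 nmole of a random double-stranded 16-mer DNA library in Tris/NaCl/DTT/glycerol buffer at room temperature for 30 min. After washing, the pools were crosslinked with 0.1% formaldehyde, proximity-ligated with BsaI/T4 ligase for 1 h at 37 °C, PCR-amplified and sequenced on an Illumina NextSeq500.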

In the next experiment the target is T2, ELK1 (Homo sapiens, UniProt P19419 1-428).
T2 sequence: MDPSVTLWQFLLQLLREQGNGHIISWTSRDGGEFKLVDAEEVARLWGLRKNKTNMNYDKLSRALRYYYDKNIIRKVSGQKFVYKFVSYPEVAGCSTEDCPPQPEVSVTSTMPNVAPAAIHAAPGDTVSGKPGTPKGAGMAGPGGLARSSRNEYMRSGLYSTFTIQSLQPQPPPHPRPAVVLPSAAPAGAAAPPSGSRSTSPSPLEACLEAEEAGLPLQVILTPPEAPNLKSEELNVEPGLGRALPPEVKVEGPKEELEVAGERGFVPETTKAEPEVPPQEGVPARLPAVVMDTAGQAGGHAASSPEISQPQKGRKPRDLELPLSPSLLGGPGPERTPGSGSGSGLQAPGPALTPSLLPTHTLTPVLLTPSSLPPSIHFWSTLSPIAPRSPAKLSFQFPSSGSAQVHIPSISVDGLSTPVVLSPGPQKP
Particulars: protein: recombinant; tags: N-terminal GST; dsDNA, one strand shown. The method in brief:
as §1

The target of the next experiment is T3, GABPA (Homo sapiens, UniProt Q06546 1-454).
T3 sequence: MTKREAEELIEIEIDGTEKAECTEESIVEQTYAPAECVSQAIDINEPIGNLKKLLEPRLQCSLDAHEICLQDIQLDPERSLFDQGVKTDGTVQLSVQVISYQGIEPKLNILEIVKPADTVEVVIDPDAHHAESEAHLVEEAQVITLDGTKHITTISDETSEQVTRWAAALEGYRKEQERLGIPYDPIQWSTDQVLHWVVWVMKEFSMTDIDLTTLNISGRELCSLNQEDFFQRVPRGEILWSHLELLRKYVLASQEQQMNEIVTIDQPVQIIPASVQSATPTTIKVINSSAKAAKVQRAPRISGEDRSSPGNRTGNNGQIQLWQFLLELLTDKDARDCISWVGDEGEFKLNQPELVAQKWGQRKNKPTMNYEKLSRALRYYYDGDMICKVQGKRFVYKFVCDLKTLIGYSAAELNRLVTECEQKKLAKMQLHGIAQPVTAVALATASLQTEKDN
The following applies: protein: recombinant; tags: N-terminal GST; dsDNA, one strand shown. Put shortly: as §1

Another experiment has as its target T4, ERG (Homo sapiens, UniProt P11308 1-479).
T4 sequence: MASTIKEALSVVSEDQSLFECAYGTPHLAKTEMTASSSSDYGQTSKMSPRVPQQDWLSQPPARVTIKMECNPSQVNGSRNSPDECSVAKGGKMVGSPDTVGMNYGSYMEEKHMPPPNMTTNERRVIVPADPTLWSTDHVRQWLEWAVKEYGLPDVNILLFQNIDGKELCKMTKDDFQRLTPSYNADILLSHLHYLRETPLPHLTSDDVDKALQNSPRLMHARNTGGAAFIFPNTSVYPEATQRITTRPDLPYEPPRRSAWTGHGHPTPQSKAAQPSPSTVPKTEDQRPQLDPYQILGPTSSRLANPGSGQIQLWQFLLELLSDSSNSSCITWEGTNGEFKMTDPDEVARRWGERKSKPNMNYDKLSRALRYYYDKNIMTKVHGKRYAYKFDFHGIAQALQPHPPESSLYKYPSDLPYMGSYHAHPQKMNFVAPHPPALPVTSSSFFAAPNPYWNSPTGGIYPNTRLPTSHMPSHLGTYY
The following applies: protein: recombinant; tags: N-terminal GST; dsDNA, one strand shown. Put shortly:
as §1

For another experiment, the target named is ELF1 (Homo sapiens, UniProt P32519 1-619). Particulars: protein: recombinant; tags: N-terminal GST; dsDNA, one strand shown. Put shortly: as §1
Another experiment has as its target T5, EHF (Homo sapiens, UniProt Q9NZC4 1-300).
T5 sequence: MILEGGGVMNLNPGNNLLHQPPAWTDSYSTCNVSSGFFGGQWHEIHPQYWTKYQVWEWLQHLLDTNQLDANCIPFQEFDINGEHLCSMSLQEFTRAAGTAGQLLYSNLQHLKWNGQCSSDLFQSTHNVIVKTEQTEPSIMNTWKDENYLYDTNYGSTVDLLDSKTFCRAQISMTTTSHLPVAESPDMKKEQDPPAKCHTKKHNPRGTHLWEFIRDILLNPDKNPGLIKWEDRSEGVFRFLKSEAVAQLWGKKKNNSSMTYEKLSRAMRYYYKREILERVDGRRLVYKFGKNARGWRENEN
The following applies: protein: recombinant; tags: N-terminal GST; dsDNA, one strand shown. The method in brief:
as §1

The target of a further experiment is SPIB (Homo sapiens, UniProt Q01892 1-262). Particulars: protein: recombinant; tags: N-terminal GST; dsDNA, one strand shown. Put shortly: as §1
The target of a further experiment is T6, ELK3 (Homo sapiens, UniProt P41970 1-407).
T6 sequence: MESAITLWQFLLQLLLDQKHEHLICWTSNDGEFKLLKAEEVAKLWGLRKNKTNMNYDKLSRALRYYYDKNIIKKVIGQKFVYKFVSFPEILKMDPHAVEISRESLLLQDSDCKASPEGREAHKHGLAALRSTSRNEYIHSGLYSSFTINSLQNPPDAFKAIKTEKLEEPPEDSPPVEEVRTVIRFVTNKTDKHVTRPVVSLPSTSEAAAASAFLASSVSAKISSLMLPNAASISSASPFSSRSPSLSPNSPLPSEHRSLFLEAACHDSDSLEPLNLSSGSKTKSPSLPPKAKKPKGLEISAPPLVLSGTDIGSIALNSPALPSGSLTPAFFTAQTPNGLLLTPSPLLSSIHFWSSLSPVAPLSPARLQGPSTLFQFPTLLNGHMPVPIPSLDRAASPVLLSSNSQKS
The following applies: protein: recombinant; tags: N-terminal GST; dsDNA, one strand shown. Put shortly:
as §1

For the next experiment, the target named is T7, FEV (Homo sapiens, UniProt Q99581 1-238).
T7 sequence: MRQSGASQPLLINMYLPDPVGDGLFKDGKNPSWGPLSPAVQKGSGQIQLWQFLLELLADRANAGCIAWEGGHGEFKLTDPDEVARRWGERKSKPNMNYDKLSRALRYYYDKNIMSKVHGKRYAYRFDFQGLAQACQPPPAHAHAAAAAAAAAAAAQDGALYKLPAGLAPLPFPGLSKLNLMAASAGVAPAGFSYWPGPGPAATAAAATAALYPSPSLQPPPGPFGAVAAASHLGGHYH
The following applies: protein: recombinant; tags: N-terminal GST; dsDNA, one strand shown. Put shortly: as §1

The target in a further experiment is ETV5 (Homo sapiens, UniProt P41161 1-510). Particulars: protein: recombinant; tags: N-terminal GST; dsDNA, one strand shown. The method in brief:
as §1

A further experiment addresses HSF1 (Homo sapiens, UniProt Q00613 1-529). The following applies: protein: recombinant; tags: N-terminal GST; chain copies: 3; dsDNA, one strand shown. Put shortly:
as §1

The next experiment deals with T8, SPIC (Homo sapiens, UniProt Q8N5J4 1-248).
T8 sequence: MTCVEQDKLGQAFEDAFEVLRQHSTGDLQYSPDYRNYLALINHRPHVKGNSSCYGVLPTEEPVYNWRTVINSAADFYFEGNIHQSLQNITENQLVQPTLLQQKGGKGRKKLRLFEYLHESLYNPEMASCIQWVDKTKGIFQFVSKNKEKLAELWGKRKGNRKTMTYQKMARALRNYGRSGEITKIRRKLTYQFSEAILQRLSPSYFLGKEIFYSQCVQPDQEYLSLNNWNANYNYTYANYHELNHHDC
The following applies: protein: recombinant; tags: N-terminal GST; dsDNA, one strand shown. Put shortly:
as §1

The target in the next experiment is ELF4 (Homo sapiens, UniProt Q99607 1-663). The following applies: protein: recombinant; tags: N-terminal GST; dsDNA, one strand shown. The method in brief: as §1
In another experiment the target is T9, ELK4 (Homo sapiens, UniProt P28324-2 1-405).
T9 sequence: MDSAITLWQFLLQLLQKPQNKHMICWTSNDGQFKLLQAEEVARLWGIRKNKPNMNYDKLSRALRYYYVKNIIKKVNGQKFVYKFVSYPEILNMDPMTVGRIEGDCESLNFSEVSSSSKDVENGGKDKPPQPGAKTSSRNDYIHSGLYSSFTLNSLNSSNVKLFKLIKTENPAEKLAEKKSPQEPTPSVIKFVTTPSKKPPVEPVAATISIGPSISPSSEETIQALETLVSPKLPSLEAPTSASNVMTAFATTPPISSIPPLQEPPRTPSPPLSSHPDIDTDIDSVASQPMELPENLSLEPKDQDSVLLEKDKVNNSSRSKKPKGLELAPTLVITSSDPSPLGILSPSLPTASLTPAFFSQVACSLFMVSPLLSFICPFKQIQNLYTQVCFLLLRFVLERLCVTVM
The following applies: protein: recombinant; tags: N-terminal GST; dsDNA, one strand shown. Put shortly: as §1

Another experiment concerns the target T10, ETV2 (Homo sapiens, UniProt O00321 1-342).
T10 sequence: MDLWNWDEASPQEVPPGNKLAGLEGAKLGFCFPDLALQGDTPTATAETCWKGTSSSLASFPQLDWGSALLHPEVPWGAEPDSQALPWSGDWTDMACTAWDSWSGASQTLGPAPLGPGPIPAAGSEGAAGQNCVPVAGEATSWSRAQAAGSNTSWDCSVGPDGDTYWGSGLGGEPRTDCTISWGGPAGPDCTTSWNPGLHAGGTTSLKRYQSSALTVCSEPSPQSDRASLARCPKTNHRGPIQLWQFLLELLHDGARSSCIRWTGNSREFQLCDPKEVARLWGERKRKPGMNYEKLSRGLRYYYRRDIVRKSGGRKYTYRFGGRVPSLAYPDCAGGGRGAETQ
The following applies: protein: recombinant; tags: N-terminal GST; dsDNA, one strand shown. Put shortly:
as §1

A further experiment addresses T11, ELF3 (Homo sapiens, UniProt P78545 1-371).
T11 sequence: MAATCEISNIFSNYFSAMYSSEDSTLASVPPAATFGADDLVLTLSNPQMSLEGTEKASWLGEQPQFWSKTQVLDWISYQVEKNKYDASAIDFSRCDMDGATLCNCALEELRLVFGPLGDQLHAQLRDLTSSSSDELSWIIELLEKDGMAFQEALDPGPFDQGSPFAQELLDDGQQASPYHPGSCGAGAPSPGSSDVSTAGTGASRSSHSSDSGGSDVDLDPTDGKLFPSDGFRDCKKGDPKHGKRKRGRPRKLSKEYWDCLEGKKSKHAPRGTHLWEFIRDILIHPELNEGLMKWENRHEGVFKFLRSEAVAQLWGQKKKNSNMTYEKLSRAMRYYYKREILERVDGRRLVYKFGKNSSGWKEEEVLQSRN
Particulars: protein: recombinant; tags: N-terminal GST; dsDNA, one strand shown. The method in brief: as §1

Another experiment has as its target ETV1 (Homo sapiens, UniProt P50549 1-477). Particulars: protein: recombinant; tags: N-terminal GST; dsDNA, one strand shown. The method in brief: as §1

Chain of ELF4 (Q99607 whole entry): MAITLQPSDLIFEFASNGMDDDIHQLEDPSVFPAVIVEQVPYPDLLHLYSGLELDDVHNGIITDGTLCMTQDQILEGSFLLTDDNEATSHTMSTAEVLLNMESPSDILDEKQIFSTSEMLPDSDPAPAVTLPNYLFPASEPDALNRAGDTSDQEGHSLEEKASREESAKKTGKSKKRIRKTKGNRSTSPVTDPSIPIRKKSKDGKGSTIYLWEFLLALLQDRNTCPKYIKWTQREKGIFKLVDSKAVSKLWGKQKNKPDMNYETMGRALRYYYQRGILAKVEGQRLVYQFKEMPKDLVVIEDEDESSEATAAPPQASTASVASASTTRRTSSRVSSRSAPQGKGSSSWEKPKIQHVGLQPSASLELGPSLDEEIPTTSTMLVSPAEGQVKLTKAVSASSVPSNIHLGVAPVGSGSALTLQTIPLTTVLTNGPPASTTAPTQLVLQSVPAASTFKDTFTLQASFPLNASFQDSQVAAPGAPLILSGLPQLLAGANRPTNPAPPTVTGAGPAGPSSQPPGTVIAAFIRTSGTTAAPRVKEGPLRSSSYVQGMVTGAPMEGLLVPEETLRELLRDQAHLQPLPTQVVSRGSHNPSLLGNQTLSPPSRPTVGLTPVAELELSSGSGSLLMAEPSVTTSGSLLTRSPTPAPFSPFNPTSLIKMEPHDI
Chain of HSF1 (Q00613 whole entry): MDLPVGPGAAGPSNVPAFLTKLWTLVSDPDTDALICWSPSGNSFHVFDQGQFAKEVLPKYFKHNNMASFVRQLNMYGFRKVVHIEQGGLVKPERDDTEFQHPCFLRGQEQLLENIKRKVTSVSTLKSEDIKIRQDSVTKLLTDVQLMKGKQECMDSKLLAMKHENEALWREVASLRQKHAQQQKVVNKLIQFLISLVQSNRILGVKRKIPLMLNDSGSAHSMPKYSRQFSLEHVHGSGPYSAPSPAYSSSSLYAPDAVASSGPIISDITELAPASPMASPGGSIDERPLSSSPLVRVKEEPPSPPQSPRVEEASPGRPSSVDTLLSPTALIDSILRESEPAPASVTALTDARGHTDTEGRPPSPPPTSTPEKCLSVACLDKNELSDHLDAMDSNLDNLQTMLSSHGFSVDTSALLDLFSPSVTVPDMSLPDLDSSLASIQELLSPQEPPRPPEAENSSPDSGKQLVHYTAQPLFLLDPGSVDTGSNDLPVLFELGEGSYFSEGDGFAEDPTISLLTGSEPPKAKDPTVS
Chain of SPIB (Q01892 whole entry): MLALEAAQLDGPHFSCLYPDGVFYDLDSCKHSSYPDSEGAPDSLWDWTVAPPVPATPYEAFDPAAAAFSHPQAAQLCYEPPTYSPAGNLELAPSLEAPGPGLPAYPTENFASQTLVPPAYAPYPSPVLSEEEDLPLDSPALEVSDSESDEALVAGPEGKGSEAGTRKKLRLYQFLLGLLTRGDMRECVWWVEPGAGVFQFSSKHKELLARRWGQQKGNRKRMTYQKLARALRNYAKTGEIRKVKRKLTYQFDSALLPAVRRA
Chain of ELF1 (P32519 whole entry): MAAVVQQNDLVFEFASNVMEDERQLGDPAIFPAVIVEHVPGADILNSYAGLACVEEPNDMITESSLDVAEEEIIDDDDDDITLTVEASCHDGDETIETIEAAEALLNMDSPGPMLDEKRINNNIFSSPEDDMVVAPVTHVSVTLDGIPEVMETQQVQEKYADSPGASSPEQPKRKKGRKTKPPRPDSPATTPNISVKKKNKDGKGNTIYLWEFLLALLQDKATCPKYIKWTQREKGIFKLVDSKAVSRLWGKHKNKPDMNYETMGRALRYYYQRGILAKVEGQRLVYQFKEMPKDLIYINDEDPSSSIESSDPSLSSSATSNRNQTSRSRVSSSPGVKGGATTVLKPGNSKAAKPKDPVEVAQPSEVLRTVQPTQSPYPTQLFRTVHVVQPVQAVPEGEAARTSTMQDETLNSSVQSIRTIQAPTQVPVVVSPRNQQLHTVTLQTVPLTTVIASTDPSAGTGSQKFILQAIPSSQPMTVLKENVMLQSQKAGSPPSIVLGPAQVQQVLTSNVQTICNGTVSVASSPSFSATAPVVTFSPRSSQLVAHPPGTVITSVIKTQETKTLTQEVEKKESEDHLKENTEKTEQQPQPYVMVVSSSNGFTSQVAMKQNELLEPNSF
Chain of ETV1 (P50549 whole entry): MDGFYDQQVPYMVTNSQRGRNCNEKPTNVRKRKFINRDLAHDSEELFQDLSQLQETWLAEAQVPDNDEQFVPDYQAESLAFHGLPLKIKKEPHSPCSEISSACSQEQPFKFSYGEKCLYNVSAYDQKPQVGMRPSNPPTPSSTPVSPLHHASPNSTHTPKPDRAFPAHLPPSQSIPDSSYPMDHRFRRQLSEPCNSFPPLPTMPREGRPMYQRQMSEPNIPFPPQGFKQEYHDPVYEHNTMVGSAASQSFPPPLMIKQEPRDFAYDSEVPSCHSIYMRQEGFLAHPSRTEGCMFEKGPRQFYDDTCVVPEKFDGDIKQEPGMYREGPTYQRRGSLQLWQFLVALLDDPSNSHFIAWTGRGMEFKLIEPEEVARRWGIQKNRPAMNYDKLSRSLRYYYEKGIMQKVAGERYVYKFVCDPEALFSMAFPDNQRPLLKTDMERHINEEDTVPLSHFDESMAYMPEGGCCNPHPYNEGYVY
Chain of ETV5 (P41161 whole entry): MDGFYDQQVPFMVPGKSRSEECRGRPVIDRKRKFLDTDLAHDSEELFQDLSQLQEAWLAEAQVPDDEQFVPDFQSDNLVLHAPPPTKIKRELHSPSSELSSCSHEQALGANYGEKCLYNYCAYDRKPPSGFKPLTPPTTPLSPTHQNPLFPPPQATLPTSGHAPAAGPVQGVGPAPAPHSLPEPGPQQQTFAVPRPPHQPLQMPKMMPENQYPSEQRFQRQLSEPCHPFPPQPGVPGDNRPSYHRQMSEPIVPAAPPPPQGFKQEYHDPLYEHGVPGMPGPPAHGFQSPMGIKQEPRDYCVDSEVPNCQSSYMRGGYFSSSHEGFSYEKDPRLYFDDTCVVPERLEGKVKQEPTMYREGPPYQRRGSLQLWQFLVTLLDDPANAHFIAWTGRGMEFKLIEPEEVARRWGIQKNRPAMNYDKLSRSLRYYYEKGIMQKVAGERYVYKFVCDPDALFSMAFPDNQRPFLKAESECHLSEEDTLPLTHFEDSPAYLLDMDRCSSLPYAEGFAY

CAACGA: the binding signal is 1.05 fold enrichment (6-mer frequency, TF over GST control) with FLI1; 1.08 fold enrichment (6-mer frequency, TF over GST control) with ELK1; 1.08 fold enrichment (6-mer frequency, TF over GST control) with GABPA; 1.07 fold enrichment (6-mer frequency, TF over GST control) with ERG; 1.1 fold enrichment (6-mer frequency, TF over GST control) in the experiment with ELF1; 1.01 fold enrichment (6-mer frequency, TF over GST control) with EHF. Also, the binding signal with SPIB is 1.03 fold enrichment (6-mer frequency, TF over GST control); in the experiment with ELK3, 1.09 fold enrichment (6-mer frequency, TF over GST control); with FEV it was 1.01 fold enrichment (6-mer frequency, TF over GST control); with ETV5, 1.02 fold enrichment (6-mer frequency, TF over GST control); with HSF1, 1 fold enrichment (6-mer frequency, TF over GST control); with SPIC, 1.1 fold enrichment (6-mer frequency, TF over GST control). Besides, the binding signal with ELF4 is 1.1 fold enrichment (6-mer frequency, TF over GST control); with ELK4 it was 1.14 fold enrichment (6-mer frequency, TF over GST control); with ETV2, 1.01 fold enrichment (6-mer frequency, TF over GST control); with ELF3, 1.08 fold enrichment (6-mer frequency, TF over GST control); with ETV1, 1 fold enrichment (6-mer frequency, TF over GST control).
